Only a selection was taken, and hits are over-represented in it overall.
BL2 CD40 inh: CD40 pathway inhibition in BL2 cells; BL2 NF-kB luciferase reporter, CD40L-induced, 4 h; AID 1053188; actives 0.94% (n = 83,000); inhibition, % at 10 µM;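 active = mean inhibition of at least 50% with a set share of replicates also reaching that level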;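 also: 0% = neutral control wells and 100% = IKK inhibitor VII at 50 µM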
* marks the source's active call; other numbers are inactive results; ! = not confirmed by another sample; [ ] = remark or other dose.

SMILES	BL2 CD40 inh
O=C(Nc1ccccc1)N1CC(=O)N2[C@@H](CO)[C@@H](c3ccc(C#CC4CCCCC4)cc3)[C@@H]2C1	26[25 µM]
C[C@H]1CCCCO[C@@H](CN(C)C(=O)Nc2ccc(C(F)(F)F)cc2)[C@@H](C)CN([C@@H](C)CO)C(=O)c2cc(NC(=O)Nc3ccc4c(c3)OCO4)ccc2O1	3
CS(=O)(=O)N1Cc2cc(C(=O)NCC3CC3)nc(-c3cccc(-c4cncnc4)c3)c2[C@@H]1CCO	-24[25 µM]
O=C(C1CCOCC1)N1CC(=O)N2[C@@H](CO)[C@@H](c3ccc(C#CCc4ccccc4)cc3)[C@@H]2C1	5[25 µM]
COc1cc2c(cc1OC)[C@@H]1Cc3ccc(OC)c(OC)c3CN1CC2	3
CCS(=O)(=O)N1CC2(CN(C(=O)Cc3ccccn3)[C@H](CO)c3[nH]c4cc(OC)ccc4c32)C1	-10[25 µM]
O=C(C1CC1)N1C[C@@H]2N[C@H](C1)C2c1ccc(-c2ccccc2F)cc1 (stereo not given in full)	83*!
C[C@H]1CN(C)C(=O)Cc2ccccc2O[C@H]1CN(C)C(=O)OC(C)(C)C	16
O=C1C=CC(=O)N1c1cccc2cccnc12	50*
COc1ccc(-c2cc(C(=O)N3CCCC3)c3ccccc3n2)cc1	-57
COc1cccc(-c2ccc3c(c2)[C@@H]2[C@@H](CCN2C(=O)c2ccccn2)[C@@H](CO)N3C)c1	-26[25 µM]
O=C1C=CC(=O)N1Cc1cccnc1	7
Cc1noc(C)c1S(=O)(=O)Nc1ccc2c(c1)CC(=O)N([C@H](C)CO)C[C@H](C)[C@@H](CN(C)Cc1ccc(Oc3ccccc3)cc1)O2	33[25 µM]
COc1cc(C(=O)CCN2CCC(c3ccccc3)C2)cc(OC)c1OC (stereo not given)	45*
CCN(CC(=O)Nc1ccc(NC(C)=O)cc1)C(=O)C1CCCC1	1
O=C(NCC[C@@H]1CC[C@@H](NC(=O)C2CCCC2)[C@H](CO)O1)Nc1ccc(Cl)cc1	-41
O=C(O)CC/C=C/CC1COC(c2ccccc2Cl)OC1c1ccccc1O (stereo not given)	-18[25 µM]
COc1cc(C(=O)OC2CCN(C)CC2)cc(OC)c1OC	16
COc1ccc2c3c([nH]c2c1)[C@@H](CO)N(C(=O)Nc1ccc(F)cc1)CC31CN(Cc2cc(F)ccc2F)C1	40[25 µM]
O=C(C[C@H]1C[C@H]2c3cc(NC(=O)NC4CCCC4)ccc3O[C@H]2[C@H](CO)O1)NCc1ccccn1	-3
CC1Cc2ccccc2N1C(=O)c1cnc2n(c1=O)CCS2 (stereo not given)	1
CC(C)CC(=O)Nc1ncc([N+](=O)[O-])s1	4
Cc1cc(C(=O)N2CCN(c3ncccn3)CC2)c(C)o1	-6
C/C=C/c1ccc([C@H]2[C@H](CO)N(C(C)=O)[C@H]2CN(C)C(=O)CN(C)C)cc1	4
Cc1ccc(C(=O)CCC(=O)Nc2ccc(C)cn2)cc1	9
SMILES	BL2 CD40 inh
c1cncc(-c2nc(-c3ccc4c(c3)OCCO4)cs2)c1	-59
O=C(N/N=C/C1CCCCC1)c1ccccn1	-42
COC(=O)C1CC2=CC(=O)CCC2(C)C23OC2CC2(C)C(CCC24CCC(=O)O4)C13 (stereo not given)	2[25 µM]
CN1CCN(C(=O)c2cc3c(c(-c4cccc(C#CCC5CCCC5)c4)n2)[C@H](CCO)N(S(=O)C(C)(C)C)C3)CC1 (stereo not given in full)	-30[25 µM]
C[C@@H]1CCCCO[C@H](CN(C)CC2CCCCC2)[C@H](C)CN([C@H](C)CO)C(=O)c2cc(NS(C)(=O)=O)ccc2O1	15[25 µM]
CC(C)(C)[C@H](N)C(=O)N[C@H]1CCC2C3CC=C4C[C@@H](O)CC[C@]4(C)C3CC[C@@]21C (stereo not given in full)	103*
NCCOc1ccc(C23CC4CC(CC(C4)C2)C3)cc1	104*
O=C(OC1CCOC1=O)c1ccccc1C(=O)c1ccc(Cl)c([N+](=O)[O-])c1 (stereo not given)	78*
C[C@@H]1CN([C@H](C)CO)C(=O)c2c(c3ccccc3n2C)-c2ccccc2CO[C@H]1CN(C)Cc1ccc(C(F)(F)F)cc1	16
CCOC(=O)c1cn2nc(N3CCCCC3)ccc2n1	66*
COc1ccc(C(=O)Nc2ccc(N3CCOCC3)cc2)cc1S(=O)(=O)N1CCCC1	-9
COc1cccc(CN(C)C[C@@H]2OCc3ccccc3-c3c(n(C)c4ccccc34)C(=O)N([C@H](C)CO)C[C@H]2C)c1	20
O=C(NC(CO)C(=O)OCc1ccccc1)OCc1ccccc1 (stereo not given)	3
COc1cc2c(cc1OC)CN(C(=O)c1ccc(-c3ccccc3)cc1)CC2	18
CN(C)C(=O)C(CCN1CCC(O)(c2ccc(Cl)cc2)CC1)(c1ccccc1)c1ccccc1	50*
O=c1[nH]c(=O)n(C2CC(O)C(CO)O2)cc1Br (stereo not given)	-10
C[C@@H]1CN([C@H](C)CO)C(=O)c2c(c3ccccc3n2C)-c2ccccc2CO[C@@H]1CN(C)C(=O)c1ccccc1	9
O=C(Cn1cnc2ccccc2c1=O)c1ccc2c(c1)OCCO2	-58
Cc1ccccc1-c1ccccc1[C@H]1[C@@H](CO)N(C(=O)c2ccccc2)[C@H]1C#N	4[25 µM]
CCCNC(=O)N1CC2(C1)[C@@H](c1ccccc1)[C@H](CO)N2CC1CCOCC1	-1[25 µM]
CC1(C)CC[C@]2(C(=O)n3ccnc3)CC[C@]3(C)[C@H](C(=O)C=C4[C@@]5(C)C=C(C#N)C(=O)C(C)(C)[C@@H]5CC[C@]43C)[C@@H]2C1	92*
CCC(=O)N1[C@H](CO)[C@H]2c3ccccc3N(C(=O)c3cnccn3)C[C@H]21	6[25 µM]
CCS(=O)(=O)N1[C@H](CO)[C@@H](c2ccc(C#Cc3ccccc3F)cc2)[C@@H]1C#N	65*[25 µM]
Cc1cc(C)nc(NC(N)=NC(C)c2ccccc2)n1 (stereo not given)	26
CN(C)C(=O)[C@H]1N[C@H]2c3ccc(-c4ccc(F)cc4)c(=O)n3C[C@H]2[C@@H]1CO	-8[25 µM]
SMILES	BL2 CD40 inh
CCCC(=O)Nc1ccc2c(c1)C(=O)N(C)[C@@H]1CC[C@@H](CC(=O)N3CCCCC3)O[C@@H]1CO2	-3[25 µM]
C/C=C/c1ccc([C@H]2[C@@H](CO)N(C(C)=O)[C@H]2CNC(=O)CC2CC2)cc1	0
C[C@H]1CN([C@@H](C)CO)C(=O)c2c(c3ccccc3n2C)-c2ccccc2CO[C@@H]1CN(C)C(=O)Nc1cccc(C(F)(F)F)c1	64*[25 µM]
Cc1ccc(NC(=O)CNC(=O)c2ccc(C)s2)nc1	-15
O=S(=O)(c1ccccc1F)N1CCCCN2[C@@H](CO)[C@@H](c3ccc(-c4cncnc4)cc3)[C@@H]2C1	-11[25 µM]
CC1(O)C(O)C(CO)OC1n1cnc2c(NC3CCCC3)nc(Cl)nc21 (stereo not given)	-2[25 µM]
C=C1C(=O)OC2C1C(OC(=O)C(C)=CC)CC(=C)C1C(O)C3OC3(C)C21O (stereo not given)	33
C[C@@H]1CN([C@H](C)CO)C(=O)c2ccccc2-c2ccccc2CO[C@@H]1CN(C)C(=O)Nc1ccc(-c2ccccc2)cc1	8[25 µM]
N#C[C@H]1[C@@H](c2ccc(C3=CCCCC3)cc2)[C@H](CO)N1C(=O)Cc1ccncc1	-5
O=C(NCCCN1CCOCC1)c1cc(-c2ccccc2)nc2ccccc12	1
O=C(NCCc1ccccc1)c1noc2c1CCc1ccccc1-2	-38
O=C(/C=C/c1ccccc1)CC(O)(c1ccccc1)C(F)(F)F (stereo not given)	22
CC(=O)c1ccc(N2CCN(C(=O)Cc3cccs3)CC2)cc1	-18

Compound activity (PubChem)
